Source: PubChem BioAssay (NCATS)
Inconclusive results are not listed. Where a call stands in place of a potency, no number is given. Activity calls are given as the source filed them. Calls follow the shape of the dose curve; as a rule, active = well fitted activation curve with a large enough effect; inconclusive = small, poorly fitted or top-dose-only effect; inactive = flat fitted curve, though single readings scatter.

Assay: Primary redox qHTS assay for identification of artifact compounds. (AID 1845223)
Conditions: Amplex Red/HRP redox cycling with DTT, fluorescence; series mostly up to 53.8 µM
Method in brief: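 Redox-cycling detection via DTT (250 uM final) oxidation coupled to Amplex Red (25 uM)/HRP (250 mU/mL) in HBSS. 15 min preincubation plus 30 min after DTT, room temperature. Ex/Em 525/598 nm; 4-parameter Hill fit against DMSO and 10 uM DA3003.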

## CC1C(=O)CC2C3C(O)CC(C(=O)O)C12CC3(C)C (configuration not stated)
  Potency: inactive

## O=C(CCO[C@@H]1O[C@H](CO)[C@@H](O)[C@H](O)[C@H]1O)c1ccc(O)cc1
  Potency: inactive

## CCOC(=O)[C@H](CCc1ccccc1)CC1(C(=O)N[C@H]2CCc3ccccc3N(CC(=O)O)C2=O)CCCC1
  Potency: inactive

## C=C(C)[C@H]1C[C@@H](O)C(=C)CC[C@@H](O)C(=C)[C@@H](O)C1
  Potency: inactive

## CNC(=O)Nc1ccc(OC)c(NC(=O)NC(=O)c2cc(F)c(F)cc2Cl)c1
  Potency: inactive

## C=C1C(OC(C)=O)C(=O)C2C(C)(C)C(OC(C)=O)CCC2(C)C1CC(OC(C)=O)/C(C)=C/COC(C)=O (configuration not stated)
  Potency: inactive

## COC(=O)C1=CO[C@@H](O[C@@H]2O[C@H](CO)[C@@H](O)[C@H](O)[C@H]2O)[C@@H]2[C@@](C)(O)[C@@H](O)C[C@]12O
  Potency: inactive

## C/C=C(/C)C(=O)O[C@H]1C=C(C)C[C@H](OC(=O)c2ccc(O)cc2)C2[C@](O)(C(C)C)CC[C@@]21C (some centres not stated)
  Potency: inactive

## C=CCc1ccc(O[C@@H]2O[C@H](CO[C@@H]3O[C@H](CO)[C@@H](O)[C@H](O)[C@H]3O)[C@@H](O)[C@H](O)[C@H]2O)c(O)c1
  Potency: inactive

## OC[C@H]1O[C@@H](Oc2ccc3c(c2)OC[C@H]2c4cc5c(cc4O[C@@H]32)OCO5)[C@H](O)[C@@H](O)[C@@H]1O
  Potency: inactive

## COC(=O)[C@H](OC(C)=O)[C@H]1C(C)(C)C(=O)[C@H]2CC3=C4CC(=O)O[C@@H](c5ccoc5)[C@]4(C)CCC3[C@@]1(C)C2=O (some centres not stated)
  Potency: inactive

## COc1ccc2c(c1)OC[C@]1(O)c3cc4c(cc3O[C@H]21)OCO4
  Potency: inactive

## Cc1cc(C)cc(NC(=O)Cc2ccc(OC(C)(C)C(=O)O)cc2)c1
  Potency: inactive

## C=C(C(=O)OC)C1CCC2(C)C(O[C@@H]3O[C@H](CO)[C@@H](O)[C@H](O)[C@H]3O)CC(=O)C(C)C2C1O (some centres not stated)
  Potency: inactive

## C[C@@H](OC(=O)/C=C/c1ccc(O)cc1)C1=C[C@]2(C=C[C@@H]3C(C(=O)O)=CO[C@@H](O[C@@H]4O[C@H](CO[C@@H]5O[C@H](CO)[C@@H](O)[C@H](O)[C@H]5O)[C@@H](O)[C@H](O)[C@H]4O)[C@@H]32)OC1=O
  Potency: inactive

## CC(C)(OC1OC(CO)C(O)C(O)C1O)C1CCC(O)(CO)C2CC(O)C(C)(O)C2C1 (configuration not stated)
  Potency: inactive

## CC(=O)OC[C@@]12[C@@H](OC(C)=O)C[C@@H](C)[C@](C)([C@@H]3C[C@H]4C=CO[C@H]4O3)[C@H]1CCC[C@]21CO1
  Potency: inactive
